Laboratory results published in PubChem BioAssay.

target: Fibroblast growth factor 2 (Homo sapiens) (UniProt P09038); assay: FGF2 binders on small-molecule microarrays, primary screen, biochemical, small-molecule microarray, 635/667 nm fluorescence (AID 1133); conditions: small-molecule microarray binding, FGF2, fluorescence 635/667; higher = more signal
Sequence (P09038 whole entry, looked up): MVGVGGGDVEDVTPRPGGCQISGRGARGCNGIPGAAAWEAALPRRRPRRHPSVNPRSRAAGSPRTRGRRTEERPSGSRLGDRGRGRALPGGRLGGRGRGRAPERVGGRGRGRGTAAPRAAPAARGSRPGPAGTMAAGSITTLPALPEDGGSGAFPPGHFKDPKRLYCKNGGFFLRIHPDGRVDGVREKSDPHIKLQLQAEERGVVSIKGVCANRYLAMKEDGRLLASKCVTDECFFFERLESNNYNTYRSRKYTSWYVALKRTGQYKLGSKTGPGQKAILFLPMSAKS

Compound	composite z-score
CN1C=C(C(=O)OCCS(C)(=O)=O)C(C(=O)OCCS(C)(=O)=O)=CC(c2ccc(CO)cc2)=CC1c1cccs1 (stereo not given)	0.509
CS(=O)(=O)CCOC(=O)C1=CC(CCCO)=CC(C2CC2)N(Cc2cccc(OC(F)(F)F)c2)C=C1C(=O)OCCS(C)(=O)=O (stereo not given)	-0.256
CC(C)[C@H]1NC(=O)[C@@]23C(=O)N[C@@H](Cc4ccccc4)C2[C@H](C)[C@@]2(C)O[C@H]2C3/C=C/C/C=C\CNC(=O)[C@H](Cc2ccccc2)NC1=O (stereo not given in full)	1.42
Cc1ccc(S[C@]2(C(=O)NCc3ccccc3)CC(=O)N(Cc3cc(C(F)(F)F)cc(C(F)(F)F)c3)[C@@H]2c2ccc(CO)cc2I)cc1	-1.45
CN(C)C(=O)[C@@]1(Cc2ccccc2N=[N+]=[N-])N=C(c2ccc(OCCCO)cc2)O[C@H]1c1ccccc1	1.37
COCC1=C2[C@@H](CCc3ccccc3)OB(O)C[C@@H]2[C@@H]2C(=O)N(C)C(=O)[C@@H]2C1	0.833
O=C1C2C=CC(C(O)c3ccco3)N(Nc3ccccc3)C2C(=O)N1c1ccccc1 (stereo not given)	-1.21
NC(=O)[C@H]1[C@@H]2C(=O)O[C@@H](c3ccccc3)[C@@H](c3ccccc3)N2[C@@H](c2ccc(O)cc2)[C@]12C(=O)Nc1ccc(C#CC3=CCCCC3)cc12	-0.004
C=C(/C(=C/C[C@@H](OC(=O)c1ccncc1)c1cccc(OCCO)c1)c1cnc2ccccc2c1)C(C)C	2.01
CC(C)[C@H]1NC(=O)[C@@]23C(=O)N[C@@H](Cc4ccccc4)C2[C@H](C)[C@@]2(C)O[C@H]2C3/C=C/CCC/C=C/CNC(=O)[C@H](Cc2ccccc2)NC1=O (stereo not given in full)	-0.0659
C=C(COC)/C(=C/C[C@@H](OC(C)=O)c1ccc(CO)o1)c1cc(C(=O)OC)ccc1OC	-0.314
C=CCC(OC(C)=O)[C@@H]1[C@@H](N(Cc2cccc3ccccc23)C(=O)Cc2ccc(F)cc2)c2cc(OCCCO)ccc2N1C(=O)c1ccc(-c2ccccc2)cc1 (stereo not given in full)	0.292
CC(=O)NCCCC[C@@H]1NC(=O)[C@H]2C[C@@H](C(=O)NCCCCCNC(=O)CS)[C@@H](c3cccc(OCCO)c3)N2C1=O	1.6
COCCOC(=O)N1C(=O)[C@@]2(c3cc(C#CCC(C(=O)OC)C(=O)OC)ccc31)[C@H](c1ccc(O)cc1)N1[C@H](c3ccccc3)[C@H](c3ccccc3)OC(=O)[C@H]1[C@@H]2C(=O)NC[C@H](O)c1ccccc1	-0.011
Cc1ccccc1C(O)C1C=CC2C(=O)N(c3ccccc3)C(=O)C2N1Nc1ccc([N+](=O)[O-])cc1 (stereo not given)	1.06
Cc1cccc([C@H]2C[C@H]3C(Br)=C[C@@H]2C(=O)[C@]32CO2)c1	0.291
CCOC(=O)C=Cc1ccccc1O	0.292
CCOC(=O)C1=CCC(c2ccccc2)N(S(=O)(=O)c2ccc([N+](=O)[O-])cc2)C1 (stereo not given)	-0.169

Compound	composite z-score
C=C(CCCC)C(=O)CC[C@@H](OC(=O)c1cccnc1)c1ccc(OCCO)cc1	1.56
CC(C)C[C@@H]1NC(=O)CNC(=O)[C@@]23C(=O)N[C@@H](Cc4ccccc4)C2[C@H](C)[C@@]2(C)O[C@H]2C3/C=C/C/C=C\CNC1=O (stereo not given in full)	0.759
[N-]=[N+]=Nc1ccccc1C[C@@]1(C(=O)O)N=C(c2ccc(OCCCO)cc2)O[C@@H]1c1ccccc1N=[N+]=[N-]	-0.606
CCCCC(=O)N(CCN1CCOCC1)[C@@H]1CC(C(=O)NCCO)=C[C@H](Oc2c(I)cc(CO)cc2OC)[C@H]1O	0.902
COc1ccc(C#Cc2ccc3c(c2)[C@]2(C(=O)N3)[C@H](C(=O)N3CCCCCCC3)[C@H]3C(=O)O[C@H](c4ccccc4)[C@H](c4ccccc4)N3[C@@H]2c2ccc(O)cc2)cc1	0.709
CCOC(=O)C1=C[C@@H](c2ccccc2)N(S(=O)(=O)c2ccc(C)cc2)[C@H]1c1ccccc1	0.466
COCCOC(=O)N1C(=O)[C@@]2(c3cc(C#CCCO)ccc31)[C@H](C(N)=O)[C@H]1C(=O)O[C@H](c3ccccc3)[C@H](c3ccccc3)N1[C@@H]2c1ccc(OCCO)cc1	0.805
C=C(/C(=C/C[C@@H](OC(C)=O)c1ccc(CO)o1)c1cc(C(=O)OC)ccc1OC)C(C)C	0.682
CCCCCCCCCCC(O)C1C=CC2C(=O)N(C)C(=O)C2N1Nc1cc(OC)c(OC)c(OC)c1 (stereo not given)	-1.44
C=CCC(OC(C)=O)[C@@H]1[C@@H](N(Cc2ccc(-c3ccccc3)cc2)C(=O)Cc2ccc(F)cc2)c2cc(OCCCO)ccc2N1C(=O)Cc1ccc2ccccc2c1 (stereo not given in full)	-0.0712
COCCOC(=O)N1C(=O)[C@@]2(c3cc(C#CCNC(N)=O)ccc31)[C@H](c1ccc(OCCO)cc1)N1[C@H](c3ccccc3)[C@H](c3ccccc3)OC(=O)[C@H]1[C@@H]2C(=O)NC[C@H](O)c1ccccc1	1
C=C[C@@H](C)[C@H](O)c1ccc(OCCO)cc1	-0.994
CC(=O)N1CC(C(O)C2C=CC3C(=O)NC(=O)C3N2Nc2ccc(Cl)cc2Cl)c2ccccc21 (stereo not given)	-0.0113
Nc1cc(Br)ccc1C(=O)O	0.372
C=C(CCCC)/C(=C/C[C@H](OC(C)=O)c1ccc(OCCO)cc1)c1cc(C(=O)OC)ccc1OC	0.103
C=C(COC)/C(=C/C[C@H](OC(C)=O)c1cccc(OCCO)c1)c1cnc2ccccc2c1	1.57
C=CCNC(=O)[C@H]1[C@@H]2C(=O)O[C@@H](c3ccccc3)[C@@H](c3ccccc3)N2[C@@H](c2ccc(OCCO)cc2)[C@]12C(=O)N(C(=O)OCCOC)c1ccc(C#Cc3ccc(OC)cc3)cc12	0.714
